Results from PubChem BioAssay AID504834 (National Center for Advancing Translational Sciences (NCATS), 2011).
Out of some 320,000 compounds screened, about 22,000 (6.9%) were called active. Where a call stands in place of a potency, no number is given. Another 27% or so got no clear call; they are omitted. Calls follow the shape of the dose curve; as a rule, active = well fitted inhibition curve with a large enough effect; inconclusive = small, poorly fitted or top-dose-only effect, or another doubt; inactive = no such curve, though single readings can be large or run the other way. Only a selection was taken, and actives are over-represented in it overall.

assay: Primary qHTS for delayed death inhibitors of the malarial parasite plastid, 96 hour incubation; conditions: P. falciparum luciferase reporter growth; series mostly up to 28.7 µM
In short: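 Plates of compound plus infected erythrocytes (2% hematocrit, 0.05% parasitemia final) incubate 96 hours, 37 C, 5% CO2. Detection reagent added; reduced luminescence from the parasites' luciferase reporter flags inhibition.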
Potency is read from the fitted curve at half-maximal effect.

| SMILES | Potency | activity change, negative = inhibition |
| --- | --- | --- |
| Cc1cc(C)c(S(=O)(=O)N2CCCC2CNC(=O)c2ccc3c(c2)OCO3)c(C)c1 (configuration not stated) | 11.7 µM (active) | – |
| Cc1cc(NC(=O)CCC(=O)N(CC(=O)NCC2CCCO2)c2ccccc2)no1 (configuration not stated) | inactive | – |
| O=C(CN1CCCCC1)Nc1ccccc1C(=O)NC1CC1 | inactive | – |
| CC(NC(=O)C1CCC(CNc2c(N3CCOCC3)c(=O)c2=O)CC1)c1ccccc1 (configuration not stated) | 13.1 µM (active) | – |
| O=C(c1cnc(Cl)c(Cl)c1)N1CCN(S(=O)(=O)c2ccc(F)cc2)CC1 | inactive | – |
| Cc1cc(C)cc(N(CC(=O)N2CC=C(c3ccccc3)CC2)S(=O)(=O)c2c(C)noc2C)c1 | 6.57 µM (active) | – |
| COc1ccc(C(CC(=O)N2CCN(c3ccccc3)CC2)c2c(O)cc(OC)cc2OC)cc1 (configuration not stated) | 11.7 µM (active) | – |
| CN(C(=O)COc1ccccc1)c1nnc(-c2ccncc2)s1 | 4.15 µM (active) | – |
| O=C(CCNS(=O)(=O)c1ccccc1)NCCCc1ccccc1 | inactive | – |
| CN(C(=O)c1cccc([N+](=O)[O-])c1)c1ccccc1C(=O)NCc1ccccc1 | inactive | – |
| CC(=O)N/C(=C\c1ccccc1)C(=O)OC(C)C(=O)N(C)c1ccccc1 (configuration not stated) | inactive | – |
| O=C(Nc1cccc(NC(=O)c2ccccc2[N+](=O)[O-])c1)c1ccccc1Cl | inactive | – |
| CC(Cc1cccs1)NCc1ccc(Cl)cc1 (configuration not stated) | inactive | – |
| CC1CCC(CN2CCN=C2N(C)C)CC1 (configuration not stated) | inactive | – |
| CC(C)(O)C(=O)NN(C(=O)c1ccccc1)c1cccc(Br)c1 | inactive | – |
| COc1ccc(N(CC(=O)N2CCCCCC2)S(=O)(=O)c2ccccc2)cc1 | inactive | – |
| CN1C/C(=C/c2cccs2)C(=O)/C(=C\c2cccs2)C1 | inactive | – |
| COc1ccccc1N1CCN(C(=O)Cn2nnc(-c3cccs3)n2)CC1 | inactive | – |
| COc1c(O)cc2oc(-c3ccc(O)c(O)c3)cc(=O)c2c1O | inactive | – |
| CCCCNC(=O)C1CCC(=O)N1CCc1ccccc1 (configuration not stated) | inactive | – |
| CCOC(=O)C1CCN(C(=O)C2CCN(S(=O)(=O)N3CCCC3)CC2)CC1 | 6.57 µM (active) | – |
| O=C(c1ccco1)N1CCN(Cc2cccc(C(F)(F)F)c2)CC1 | inactive | – |

| SMILES | Potency | activity change, negative = inhibition |
| --- | --- | --- |
| O=C(CSc1nc2ccccc2o1)N/N=C/c1ccccc1C(=O)O | inactive | – |
| Cc1ccc(N(C)C(=O)Oc2cccc3ccc(C)nc23)cc1 | 0.104 µM (active) | – |
| O=C(c1cccc(C(=O)N2CCN(c3ccc(F)cc3)CC2)c1)N1CCN(c2ccc(F)cc2)CC1 | 9.28 µM (active) | – |
| COc1cc(-c2cc(C(=O)OCC(=O)Nc3ccc4c(c3)OCO4)c3ccccc3n2)cc(OC)c1OC | inactive | – |
| O=C1CSc2ccc(S(=O)(=O)NCc3ccccc3)cc2N1 | inactive | – |
| CCOC(=O)c1oc2ccccc2c1NC(=O)c1cccs1 | inactive | – |
| CCN(C(=O)CSc1ncnc2sccc12)c1c(N)n(Cc2ccccc2)c(=O)[nH]c1=O | inactive | – |
| CCOC(=O)C1=C(C)NC(SC)=NC1c1ccccc1 (configuration not stated) | inactive | – |
| CN(C)Cc1c(C(=O)N/N=C/c2ccccc2OCc2ccc(F)cc2)nnn1-c1nonc1N | inactive | – |
| O=C(Cn1nc(C(=O)O)c2ccccc2c1=O)Nc1ccc(F)cc1 | inactive | – |
| Cc1cccc(C(=O)OC(C)CN2CCN(C)CC2)c1 (configuration not stated) | inactive | – |
| CCC(C)(C)NC(=O)C(c1ccc(OC)cc1)N(C(=O)CCC(=O)Nc1cc(C)on1)c1ccc(OC)cc1OC (configuration not stated) | inactive | – |
| O=C(NCCCN1CCOCC1)c1cc(-c2cccc(O)c2)on1 | inactive | – |
| Cc1cccc(OCCNC(=O)CSc2ccc(C(F)(F)F)cc2[N+](=O)[O-])c1 | inactive | – |
| COc1ccc(C)cc1NC(=O)NCc1ccccn1 | – | 14.6% [at 5.75 µM] (inactive) |
| O=C(Nc1ccccn1)C1CCN(S(=O)(=O)c2ccc3c(c2)OCCO3)CC1 | inactive | – |
| COCCCNC(=O)C1CC(=O)N(CCc2ccc(F)cc2)C1 (configuration not stated) | inactive | – |
| CCOc1ccc(N(C)S(=O)(=O)c2cnc[nH]2)cc1 | inactive | – |
| Fc1ccc(-c2csc(-c3ccc(C4SCCS4)cc3)n2)cc1F | inactive | – |
| CCc1ccc(NC(=O)Cn2nc(C)c([N+](=O)[O-])c2C)cc1 | inactive | – |
| CN1C(C(=O)NCc2ccco2)CC2Cn3c(nc4ccccc43)C21 (configuration not stated) | inactive | – |
| COC(=O)c1ccc(CN2C(=O)NC(c3ccccc3)(c3ccccc3)C2=O)o1 | inactive | – |

| SMILES | Potency | activity change, negative = inhibition |
| --- | --- | --- |
| CCOc1ccc(C)cc1S(=O)(=O)NC1CCCCCC1 | inactive | – |
| COc1cc2c(cc1OC)C(c1ccc(C)o1)CC(=O)N2 (configuration not stated) | 13.1 µM (active) | – |
| CCOc1ccc(NC(=O)CSc2nncn2C)cc1 | inactive | – |
| O=C(CCN1C(=O)C2CCCCC2C1=O)Nc1ccc(OC(F)F)cc1 (configuration not stated) | inactive | – |
| CC(=O)Nc1nc2c(s1)C(=O)NCC(C)(C)C2 | inactive | – |
| O=C(CCCN1C(=O)/C(=C/c2cccs2)SC1=S)Nc1ccc(O)cc1 | inactive | – |
| COc1ccc(NC(=O)C2C3CCC(O3)C2C(=O)O)cc1OC (configuration not stated) | inactive | – |
| COc1ccc(NC(=O)CCCC2CCCCC2)c(OC)c1 | inactive | – |
| CCC1OC(c2ccc([N+](=O)[O-])cc2)=Nc2ccccc21 (configuration not stated) | inactive | – |
| O=C(Nc1ccc2c(c1)CCC2)c1cccc(S(=O)(=O)N2CCN(c3ccc(F)cc3)CC2)c1 | 9.28 µM (active) | – |
| COC(=O)c1sc(NC(=S)NC(=O)c2ccc(C)cc2)nc1C | inactive | – |
| Cc1cc(C)n(S(=O)(=O)c2cccc([N+](=O)[O-])c2)n1 | inactive | – |
| CN(C)CCCN1C(=O)CSC1c1ccc([N+](=O)[O-])cc1 (configuration not stated) | inactive | – |
| Cc1ccc(C(=O)OC(C)CN2CCOCC2)cc1 (configuration not stated) | 5.86 µM (active) | – |
| CCOC(=O)c1sc(NC(=O)c2ccncc2)nc1C | 9.28 µM (active) | – |
| O=[N+]([O-])c1ccccc1Nc1ccc(O)cc1 | inactive | – |
| CC(OC(=O)CNC(=O)c1cccc(F)c1)C(=O)NC1CCCCC1C (configuration not stated) | inactive | – |
| CC(C)c1nc2sc3c(c2c(=O)n1N)CC(C)(C)OC3 | 4.65 µM (active) | – |
| CCN1CCN(C(=O)Cn2nc(C)n3c(cc4c(OC)cccc43)c2=O)CC1 | inactive | – |
| CCC(C)(C)NC(=O)C(c1cccn1C)N(Cc1ccc(C)cc1)C(=O)Cn1nnc2ccccc21 (configuration not stated) | inactive | – |
| CC(C)C(=O)Nc1ccc2c(c1)oc1ccccc12 | inactive | – |
| COc1ccc(C[C@H]2CN3C(=NC[C@H]3C)N2CCNC(=O)CCC2CCCCC2)cc1 | 6.57 µM (active) | – |

| SMILES | Potency | activity change, negative = inhibition |
| --- | --- | --- |
| CCc1nc2sc3c(Cl)ncnc3c2c2c1CCCC2 | inactive | – |
| O=C(Cn1cnc2ccccc2c1=O)Nc1cccc(S(=O)(=O)N2CCCCC2)c1 | inactive | – |
| O=C(NCc1ccccc1Cl)C1CCC(CNc2c(N3CCCCC3)c(=O)c2=O)CC1 (configuration not stated) | 10.4 µM (active) | – |
| CSC1=NC2(C)CCCCC2C12C=CC(=O)C=C2 (configuration not stated) | 13.1 µM (active) | – |
| COc1ccc(-n2c(=S)[nH]c3sc4c(c3c2=O)CCc2ccccc2-4)cc1 | inactive | – |
| CCOC(=O)c1nnn2c3ccccc3c(=O)n(C)c12 | inactive | – |
| COc1cccc(OCc2cc(/C=N/NC(=O)c3nc(Cl)c(Cl)c(N)c3Cl)ccc2OC)c1 | 13.1 µM (active) | – |
| CCC(CCC(C)C1CCC2C3CC=C4CC(O)CC[C@@]4(C)C3CC[C@@]12C)C(C)C (some centres not stated) | inactive | – |
| CCOc1ccc(-n2cnc3c(=O)[nH]c(N)nc32)cc1 | inactive | – |
| Cc1ccc(C)c(S(=O)(=O)Nc2cccc(-n3cnnn3)c2)c1 | inactive | – |
| O=C(CSc1nnnn1-c1ccccc1)NCc1ccco1 | inactive | – |
| Cc1ccc(C2C3=C(Nc4[nH]n(-c5ccccc5)c(=O)c42)c2ccccc2C3=O)cc1 (configuration not stated) | 11.7 µM (active) | – |
| CN(C)c1ccc(/C=C2\CC3C4CC=C5CC(O)CCC5(C)C4CCC3(C)C2=O)cc1 (configuration not stated) | 2.33 µM (active) | – |
| CC(=O)Nc1ccc(C(=O)N(C2=NC(C)CS2)c2ccc(Cl)cc2)cc1 (configuration not stated) | inactive | – |
| NS(=O)(=O)c1ccc(CCNC(=O)CN2C(=O)c3ccccc3S2(=O)=O)cc1 | inactive | – |
| O=S(=O)(NCCNS(=O)(=O)c1ccccc1)c1ccccc1 | inactive | – |
| Cc1cc(C)c(C2C3=C(Nc4c2c(C)nn4-c2ccccn2)c2ccccc2C3=O)c(C)c1 (configuration not stated) | 6.57 µM (active) | – |
| COc1ccc(CC(=O)Nc2c(C(N)=O)oc3ccccc23)cc1 | inactive | – |
| CCc1c(C)nc(SCC(=O)NC2CCCC2)[nH]c1=O | inactive | – |
| CC1CCCCC1NC(=O)COC(=O)Cc1ccc(Br)cc1 (configuration not stated) | inactive | – |
| C/C=C/C(=O)OCc1csc(CC(=O)Nc2ccccc2C)n1 | inactive | – |
| COc1cc(/C=C2\CCCc3c2nc2ccccc2c3C(=O)O)cc(Cl)c1O | inactive | – |

| SMILES | Potency | activity change, negative = inhibition |
| --- | --- | --- |
| COc1ccccc1Oc1nc(-c2cccnc2)nc2ccccc12 | inactive | – |
| COc1ccc(CCNC(=O)CCNS(=O)(=O)c2cc(Br)cnc2N)cc1OC | inactive | – |
| O=C(Nc1ccccn1)C1CCN(S(=O)(=O)c2ccccc2)CC1 | inactive | – |
| Cc1ccc(OCc2n[nH]c(=S)n2-c2ccccc2)cc1 | inactive | – |
| O=C(NCc1ccccc1)c1ccc(CNc2c(N3CCCC3)c(=O)c2=O)cc1 | inactive | – |
| Cc1cc(C(=O)NCCc2ccc(Cl)cc2)n(-c2ccccc2)n1 | inactive | – |
| CCCOc1ccc(C(=O)CCC(=O)OC(C)C(=O)Nc2ccc(NC(C)=O)cc2)cc1 (configuration not stated) | inactive | – |
| Cc1cc(C)c(S(=O)(=O)NCC2CCC(C(=O)NCc3ccc4c(c3)OCO4)CC2)c(C)c1 (configuration not stated) | inactive | – |
| Cc1ccc(-c2nc3c(cnn3-c3ccccc3)c(=O)o2)cc1 | inactive | – |
| Cc1cc(C)c(NC(=O)c2oc3ccccc3c2COc2ccccc2)c(C)c1 | 5.22 µM (active) | – |
| COc1ccc(-c2[nH]ncc2CN(C)Cc2c(C)n[nH]c2C)c(OC)c1 | inactive | – |
| NS(=O)(=O)c1cccc(NC(=O)CN2CCCc3ccccc32)c1 | inactive | – |
| CCOc1ccc(S(=O)(=O)N2CCC(C(=O)NCc3ccccn3)CC2)cc1Cl | inactive | – |
| COc1ccc(C(=O)N(C)CC(O)c2ccccc2)cc1OC1CCN(C(C)=O)CC1 (configuration not stated) | inactive | – |
| Cc1cccc(NC(=O)CSCC(=O)Nc2nnc(C3CC3)s2)c1 | inactive | – |
| Cn1c2c(c(=O)n(C)c1=O)C(c1cccc(F)c1)C(C#N)=C(N)O2 (configuration not stated) | inactive | – |
| CCOC(=O)N1CCN(Cc2nc(Cc3cccc(C(F)(F)F)c3)no2)CC1 | 9.28 µM (active) | – |
| O=C(Nc1ccc(-c2cscn2)cc1)C1CCCN(Cc2ccc(CO)o2)C1 (configuration not stated) | inactive | – |
| O=C(CCl)Nc1ccc(Sc2ccc(NC(=O)CCl)cc2)cc1 | 1.85 µM (active) | – |
